# A selection: hits, their analogues and other compounds. The true share with any hit is near 10%.
# JMJD2A Tudor – inhibitors of human JMJD2A Tudor domain. O75164. AlphaScreen JMJD2A-Tudor / H3K4me3 peptide binding. Potency, µM (series often up to 114 µM), for the others: at the highest dose activity change, negative = inhibition, usual class: inhibitors. 4.4% of 390,000 active. AID 504339; also: potency is read from the fitted curve at half-maximal effect; % is scaled to controls: 0 for no effect and ±100 for the full control effect; nearly all actives have a fitted effect of over 50% in size
# Target sequence (O75164 whole entry, looked up, the tested form may be a part): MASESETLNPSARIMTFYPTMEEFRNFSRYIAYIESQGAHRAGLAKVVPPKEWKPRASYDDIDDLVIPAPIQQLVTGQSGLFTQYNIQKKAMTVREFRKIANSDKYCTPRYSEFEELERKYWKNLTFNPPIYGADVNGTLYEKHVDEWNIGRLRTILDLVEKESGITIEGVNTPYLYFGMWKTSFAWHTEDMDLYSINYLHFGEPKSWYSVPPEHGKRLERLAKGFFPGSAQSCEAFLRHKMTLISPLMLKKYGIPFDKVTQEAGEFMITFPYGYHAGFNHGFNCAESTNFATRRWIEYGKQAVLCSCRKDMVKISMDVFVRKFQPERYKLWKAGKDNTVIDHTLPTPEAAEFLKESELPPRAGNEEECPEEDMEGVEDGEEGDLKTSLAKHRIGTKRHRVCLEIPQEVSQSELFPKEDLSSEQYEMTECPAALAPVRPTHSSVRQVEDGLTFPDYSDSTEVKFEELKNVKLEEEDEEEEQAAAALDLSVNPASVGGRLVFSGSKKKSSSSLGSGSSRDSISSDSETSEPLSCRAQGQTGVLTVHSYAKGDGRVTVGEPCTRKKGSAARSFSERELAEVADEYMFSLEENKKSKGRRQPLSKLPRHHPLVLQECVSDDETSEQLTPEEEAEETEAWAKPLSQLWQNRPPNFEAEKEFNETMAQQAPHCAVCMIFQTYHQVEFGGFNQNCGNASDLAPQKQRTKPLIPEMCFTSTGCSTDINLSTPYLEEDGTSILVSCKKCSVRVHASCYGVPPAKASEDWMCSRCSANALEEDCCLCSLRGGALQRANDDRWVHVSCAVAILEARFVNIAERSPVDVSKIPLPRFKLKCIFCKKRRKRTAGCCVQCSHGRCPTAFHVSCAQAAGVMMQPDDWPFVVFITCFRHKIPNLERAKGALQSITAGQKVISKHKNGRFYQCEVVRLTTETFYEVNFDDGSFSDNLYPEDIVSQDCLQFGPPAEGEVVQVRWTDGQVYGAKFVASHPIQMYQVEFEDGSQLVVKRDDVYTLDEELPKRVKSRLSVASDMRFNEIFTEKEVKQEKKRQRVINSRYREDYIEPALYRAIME
# G9a inh – G9a (human) methyltransferase inhibition; 8.8% of 350,000 active; Q96KQ7; G9a H3K9 monomethylation, AlphaScreen, 2 h; Potency, µM (highest dose often 102 µM), for the others: at the top dose activity, negative = inhibition, most hits filed as inhibitors; also: potency is read from the fitted curve at half-maximal effect; % is scaled to controls: 0 for no effect and ±100 for the full control effect; nearly all actives have a fitted effect of over 75% in size
#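 Compounds were preincubated with 20 nM G9a for 15 min, after which biotinylated H3K9 peptide (500 nM) and SAM (20 uM) started a 2 h room-temperature reaction. Monomethylated product was quantified by antibody-based AlphaScreen chemiluminescence.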
# CtBP-E1A blk – blocks the CtBP interaction with E1A. 0.49% of 340,000 active. activity change, % (no concentration beside the values). AID 651724. AlphaScreen GST-E1A/His-CtBP binding, 1536-well; active compounds read low; in the data active = activity change below about -65%; inconclusive = mostly about -30% to -63%; also: % is scaled to controls: 0 for no effect and ±100 for the full control effect
#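 AlphaScreen with 125 nM GST-E1A and 125 nM His-CtBP (5X stocks) in Tris pH 8.0, 300 mM NaCl, BSA, Tween 20, TCEP. Compounds preincubated 2 h at 37 deg C, then glutathione donor/nickel acceptor beads added for 1 h at 37 deg C in dark.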
# HP1b binding inh – blocks HP1-beta chromodomain binding to methylated histone tails; Potency, µM (highest dose often 114 µM), without a hit: at the top dose activity change, negative = inhibition, hits mostly inhibitors; P83916; 0.56% of 390,000 active; AID 540317; AlphaScreen HP1-beta / biotin-H3K9me3 peptide binding; also: potency is read from the fitted curve at half-maximal effect; nearly all actives have a fitted effect of over 70% in size
#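 AlphaScreen: HP1-beta (50 nM) preformed 30 min with biotin-H3(1-18)K9me3 peptide (50 nM) in PBS pH 7.4, 0.01% Tween-20. Compound added for 30 min at RT, then streptavidin donor/nickel chelate acceptor beads (10 ug/mL) for 30 min.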
# Six1-Eya2 blk – Six1/Eya2 interaction inhibition; Q15475+O00167; AlphaScreen GST-Six1/His-Eya2 binding, biochemical; active compounds read low; activity change, % (no concentration beside the values); 0.56% of 360,000 active; AID 651725; in the data active = activity change below about -65%; inconclusive = mostly about -30% to -63%; also: % is scaled to controls: 0 for no effect and ±100 for the full control effect
#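 Compounds are tested against tagged Six1 and Eya2 proteins bridged by glutathione donor and nickel acceptor beads; after a one-hour incubation at 37 °C without light, AlphaScreen emission is recorded.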
# BAZ2B inh – inhibitors of human BAZ2B bromodomain | Potency, µM (doses to about 114 µM), without a hit: at the highest dose activity change, negative = inhibition, actives largely listed as inhibitors | AlphaScreen BAZ2B-H3K14Ac peptide displacement | 4.4% of 360,000 active | AID 504333 | Q9UIF8; also: potency is read from the fitted curve at half-maximal effect; % is scaled to controls: 0 for no effect and ±100 for the full control effect; nearly all actives have a fitted effect of over 60% in size
#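 AlphaScreen luminescence quantifies BAZ2B engagement of H3K14Ac peptide; the protein and biotinylated peptide are both at 50 nM final, buffer PBS pH 7.4 with 0.01% Tween-20, all steps at room temperature.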
# Active calls of the source: *; u = inconclusive; x = not tested or not shown; [ ] = remark or other dose. Unless noted, calls follow the shape of the dose curve; as a rule, active = well fitted inhibition curve with a large enough effect; inconclusive = small, poorly fitted or top-dose-only effect; inactive = no such curve, though single readings can be large or run the other way.
SMILES,JMJD2A Tudor,G9a inh,CtBP-E1A blk,HP1b binding inh,Six1-Eya2 blk,BAZ2B inh
CC(/C=N/NC(=O)Cc1cccn1C)=C\c1ccco1,u,11.2µM*,-16.2,-2.2%,-24.6,u
O=C(c1ccccc1O)N(Cc1ccccc1)Cc1cccs1,-17.7%,x,x,x,x,x
O=C(O)c1ccccc1C(=O)Nc1ccccc1NC(=O)c1ccccc1C(=O)O,10.0%,x,4.8,42.1%,-1.0,x
COc1ccc(C2C3C=CCC(c4cccc(-c5ccc(N(C)C)cc5)c4)C3C(=O)N2Cc2ccccc2)cc1Cl (stereo not given),u,x,x,-10.9%,x,x
Cc1ccc2oc(-c3ccc(NC(=O)CCC(=O)O)cc3)nc2c1,4.8%,-3.3%[59 µM],x,21.3%,x,1.6%
S=c1[nH]nc(CCc2nc3ccccc3[nH]2)n1-c1cccc(Cl)c1,44.7µM*,-0.9%[0.501 µM],-10.8,20.1%,11.4,-8.0%
CCc1sc(/C=C(/C#N)C(N)=S)cc1[N+](=O)[O-],u,12.6µM*,-2.1,u,-6.8,u
O=C(Nc1cccc(Br)c1)Oc1cccc2cccnc12,x,x,u,x,-90.3*,x
Cc1ccc(C(=O)O/N=C\c2ccc(N3CCOCC3)c([N+](=O)[O-])c2)cc1,-4.8%,24.6%,1.1,u,-2.3,-25.0%[57.1 µM]
CCN(CC)C(=O)CS(=O)(=O)CC(=O)Nc1cc(OCCOC)c(Cl)cc1Cl,-3.5%,50.1µM*,10.3,7.8%,7.3,3.6%
CCCCn1cc(S(=O)(=O)c2ccc(C)c(C)c2)c(=O)c2cc(F)c(N3CCN(C)CC3)cc21,-9.6%,-9.0%[59 µM],x,27.2%,x,0.1%
CCOC(=O)c1cc(-c2ccc(OC)cc2)n(CCC(=O)NCCc2ccccc2)c1C,u,-34.8%[59 µM],x,-9.9%,x,-32.2%
CN(CCOc1ccccc1)CC(=O)Nc1ccc(Cl)c(S(=O)(=O)N(C)C)c1,2.82µM*,8.91µM*,0.5,-7.5%,-2.0,x
CCSc1ccccc1C(=O)NCc1ccco1,-23.0%,10µM*,2.5,4.8%,-0.5,-0.1%
CCN(CC#CCC(O)(c1ccccc1)c1ccccc1)C(C)C,-30.1%[57.1 µM],-23.6%[59 µM],3.8,5.9%,3.3,-10.0%
CCc1ccc(NS(=O)(=O)c2ccc3[nH]cc(C(=O)NCCCOC(C)C)c(=O)c3c2)cc1,-25.3%,u,x,-2.1%,x,x
O=C(O)c1cc(N(Cc2ccccc2O)Cc2ccccc2O)ccc1O,50.1µM*,x,x,-28.3%,x,x
CCN(CC)C(=O)Cc1c(OC)ccc2cc(Br)ccc12,10.3%,-39.1%,11.0,49.7%,-4.9,-33.8%
COc1ccccc1Nc1cc(C)nc2nc(-c3ccccc3)nn12,-18.2%,-41.5%[59 µM],x,31.8%,x,-13.3%
CCCCn1c(N)c(N(CCOC)C(=O)C2CCN(C(=O)c3ccc(Cl)cc3)CC2)c(=O)[nH]c1=O,-3.4%,56.2µM*,-9.3,35.0%,9.9,-6.1%
Cc1cc(OC(=O)c2ccco2)c(Sc2ccccc2[N+](=O)[O-])c(=O)o1,u,31.6µM*,-7.5,-6.7%,-17.2,u
O=C(CN1CCCC1)Nc1ccc(F)cc1,-9.7%,x,-2.7,26.5%,1.4,-29.4%
Fc1ccc(-c2noc3ncnc(NCCCN4CCN(c5ccccc5)CC4)c23)cc1,u,u,x,-6.3%,x,-8.3%[57.1 µM]
S=C(/N=c1/sccn1Cc1ccccc1)NC1CC1,-31.8%,50.1µM*,-8.6,1.6%,-9.3,56.2µM*
O=C(N=Nc1c(O)[nH]c2ccc(Br)cc12)c1ccccc1-n1cccc1,15.8µM*,25.1µM*,u,u,u,31.6µM*
SMILES,JMJD2A Tudor,G9a inh,CtBP-E1A blk,HP1b binding inh,Six1-Eya2 blk,BAZ2B inh
O=C(O)c1cc(NN=Nc2cccc(S(=O)(=O)O)c2)cc([N+](=O)[O-])c1,-13.7%,-12.0%,x,51.2%,-6.4,5.5%
CC(C)(C)c1ccc2c(c1)OC(C(=O)N/N=C\c1ccccn1)CO2 (stereo not given),-9.9%,2.9%[59 µM],u,32.7%,-12.4,1.6%
CSc1ccc(CCNC(=O)c2ccc(-c3nc(COc4ccc(C)cc4)c(C)o3)cc2)cc1,2.8%,u,x,39.9%,x,1.2%
O=C(NCc1ccc2c(c1)OCO2)c1ccccn1,-1.3%,0.2%[59 µM],3.8,21.1%,-2.0,-5.7%
O=C(/C=C/c1ccc(N2CCCCC2)c([N+](=O)[O-])c1)c1ccc(O)cc1,28.2µM*,-25.4%[12.7 µM],-5.8,35.5µM*,-6.5,39.8µM*
CCOC(=O)Cc1csc(NC(=O)/C=C/c2ccc(Br)o2)n1,-11.2%,50.1µM*,x,21.3%,0.0,-33.2%
COc1ccc(-c2c(C)nn3c4c(cnc23)C(=O)CC(c2ccc(C)cc2)C4)cc1 (stereo not given),-3.0%,-32.4%[59 µM],x,21.7%,x,-18.0%
CCOc1ccc(N2Nc3n[nH]c(N)c3N2)cc1,u,8.91µM*,-11.3,-15.5%,-15.2,u
NC(=S)NN=Cc1c[nH]c2nccnc12,x,x,-23.6,x,-66.2*,x
Cc1cc2c(Nc3ccc(O)cc3)ncnc2s1,-13.2%,56.2µM*,-0.9,37.0%,-2.2,u
O=S(=O)(NCc1ccccn1)c1ccccc1,8.91µM*,17.3%[59 µM],6.2,21.6%,-0.3,-0.7%
COc1cccc(-n2ccnc2SCC(=O)Nc2cc(OC)ccc2OC)c1,89.1µM*,u,u,44.7µM*,-29.2,28.2µM*
Cc1ccc(-n2c(=O)c3sc4ccccc4c3n(C)c2=O)cc1F,-13.9%,-19.5%[59 µM],x,7.4%,x,-3.4%
CCN1CCN(c2oc(COc3ccc(-c4ccccc4)cc3)nc2C#N)CC1,u,39.8µM*,-18.6,-60.0%,u,31.6µM*
COc1ccc(C(=O)NC(=S)NNC(=O)c2ccc(C)cc2)cc1,u,x,-14.0,9.0%,-13.7,x
O=C(O)c1cccc(-c2ccc(/C=N/NC(=O)C3COc4ccccc4O3)o2)c1 (stereo not given),-15.8%,39.8µM*,-17.7,7.7%,-14.4,u
CCc1ccc(C2CC(c3ccccc3)n3ncnc3N2)cc1 (stereo not given),-33.1%,79.4µM*,-1.6,29.0%,3.5,3.6%
CCCCC1CCC(C(=O)Nc2ccc(S(=O)(=O)Nc3nccs3)cc2)CC1 (stereo not given),-24.7%,44.7µM*,-9.9,-4.6%,-6.2,-29.9%
CC1=C(C(=O)Nc2ccc(F)cc2F)C2(CCCCCC2)OC1=O,-20.8%,-1.1%[59 µM],x,35.8%,x,2.5%
